Assay outcomes from PubChem BioAssay.
D1 antagonist – Antagonist of Human D 1 Dopamine Receptor: qHTS. D(1A) dopamine receptor (Homo sapiens), P21728. HEK293 TREx D1 cells, calcium flux, dopamine EC80; stronger effect = lower value. AID 504652, 2011. 360,000 compounds, 3.2% hits. activity change, negative = inhibition, % at 10 µM; in the data active = activity change below about -30%; also: % is scaled to controls: 0 for no effect and ±100 for the full control effect
Target sequence (P21728 whole entry, looked up): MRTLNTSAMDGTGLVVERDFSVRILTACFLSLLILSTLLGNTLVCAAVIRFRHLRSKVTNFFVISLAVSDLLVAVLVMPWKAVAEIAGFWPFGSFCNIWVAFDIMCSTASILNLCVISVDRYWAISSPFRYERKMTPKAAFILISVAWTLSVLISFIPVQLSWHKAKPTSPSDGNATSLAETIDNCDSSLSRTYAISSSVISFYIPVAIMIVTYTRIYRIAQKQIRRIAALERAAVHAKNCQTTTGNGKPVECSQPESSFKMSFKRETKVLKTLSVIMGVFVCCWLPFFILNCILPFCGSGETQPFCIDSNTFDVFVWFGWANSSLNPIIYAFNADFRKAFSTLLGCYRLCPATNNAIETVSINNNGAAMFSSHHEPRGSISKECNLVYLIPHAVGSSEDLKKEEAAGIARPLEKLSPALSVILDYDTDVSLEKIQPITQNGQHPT
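Using tetracycline-induced force-coupled D1 Hek293 cells and a calcium dye, signals were followed for 180 s after compound, then for 180 s after EC80 dopamine, to detect inhibitors.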
D1 PAM – Potentiators of Human D1 Dopamine Receptor: qHTS; potentiation, % at 10 µM; D(1A) dopamine receptor (Homo sapiens), P21728; HEK293 TREx D1 cells, calcium flux, dopamine EC20 potentiation; 360,000 compounds, 0.036% hits; in the data active = potentiation above about 30%; also: 0% is about no effect
D1 ag – Allosteric Agonists of the Human D1 Dopamine Receptor: qHTS; D(1A) dopamine receptor (Homo sapiens), P21728; HEK293 T-REx D1 cells, calcium flux, agonist mode; activation, % at 2 µM; 360,000 compounds, 1% hits; AID 504660, 2011; also: 0% is about no effect
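Tetracycline-induced HEK293 TREx D1 cells, force-coupled to calcium signalling, were dye-loaded with a no-wash calcium kit. Compound was pin-added after a 10 s baseline. Fluorescence was read kinetically at 1 cycle/s for 180 s, with calcium rises flagged as agonism.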
TRHR agonist – qHTS for Small Molecule Agonists and Allosteric Enhancers of Human TRH Receptor: Primary Screen for Agonists; TRHR cells, calcium flux fluo-8, FDSS agonist mode; Thyrotropin-releasing hormone receptor (Homo sapiens), P34981; 360,000 compounds, 0.18% hits; activation, % at 2 µM; also: 0% is about no effect
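Fluo-8-loaded TRHR cells; 10 s baseline, compound added, kinetic Ca2+ fluorescence read 1/s, agonist mode.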
TRHR PAM – qHTS for Small Molecule Agonists and Allosteric Enhancers of Human TRH Receptor: Primary Screen for Enhancers; Thyrotropin-releasing hormone receptor (Homo sapiens), P34981; TRHR cells, fluo-8 calcium fluorescence, EC20 TRH enhancement; 360,000 compounds, 0.66% hits; enhancement, % at 2 µM; in the data active = enhancement above about 30%; also: 0% is about no effect
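TRHR-expressing cells loaded with fluo-8 calcium dye were read kinetically (ex 480/em 530) during compound addition, then stimulated with an EC20 of TRH (10 nM final). Enhancement of the Gq-mediated intracellular calcium response was scored.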
An asterisk follows results filed as active; x = no result given. Compounds with a hit are over-represented: about 4.6% of the library has one in this group of screens. Rule as the data show it, unless noted: active = activation above about 30%; inactive = the rest.

SMILES | D1 antagonist | D1 PAM | D1 ag | TRHR agonist | TRHR PAM
COc1ccc(C(=O)NCc2nnc(SCC(=O)NCCc3ccccc3)o2)cc1 | 10 | 5 | 1 | 0 | 36*
Cc1nonc1C(=O)N/N=C/c1cccc(O)c1 | -43* | -6 | 2 | 0 | -1
Cc1ccc2nc(-c3sc4nc(C)ccc4c3N)[nH]c2c1 | -38* | -5 | 0 | 0 | 11
Cc1ccc(-n2c(=O)c3ccc(C(=O)NCc4ccco4)cc3n(Cc3ccccc3Cl)c2=O)cc1 | -4 | 2 | 0 | 1 | 1
CN1CCN(CCCNC(=O)Cn2ncc3c4ccccc4n(C)c3c2=O)CC1 | -3 | 3 | 2 | 1 | -4
Cc1ccc(-c2onc(C)c2C)cc1S(=O)(=O)Nc1ccc(Cl)cn1 | 20 | -1 | 2 | 0 | 7
Cc1ccc(C(=O)N/C(=C\c2ccc(Cl)cc2)C(=O)NCCN2CCOCC2)cc1 | 6 | -6 | 2 | -1 | 2
O=C1/C(=C\c2ccc(O)cc2)SC(=S)N1Cc1ccccc1 | 0 | -6 | 27 | 8 | 3
COc1cccc(CNC(=O)c2ccc(-c3nc(COc4ccccc4)c(C)o3)cc2)c1 | -4 | -2 | 17 | 2 | -1
Cn1nnnc1Sc1ncnc2scc(-c3ccc(N)cc3)c12 | -4 | 7 | 3 | -1 | 9
Cc1cccc(C)c1OCCn1nnc2ccccc21 | -42* | -2 | 8 | 0 | 9
N#C/C(=C/c1ccc(CNC(=O)C(=O)Nc2cc(Cl)cc(Cl)c2)o1)C(=O)NCc1cccnc1 | -63* | -5 | 0 | -1 | 19
Cc1ccc(S(=O)(=O)N2CCN(C(=O)COC(=O)CCOc3cc(C)ccc3C)CC2)cc1 | -17 | -6 | 27 | 0 | 1
O=C(CSC1=Nc2ccccc2C2=NC(CCC(=O)NC3CCCCC3)C(=O)N12)Nc1cccc(C(F)(F)F)c1 (stereo unspecified) | 7 | 3 | 30 | -1 | -11
COc1ccc(CN2CCC(C(=O)c3ccc(F)cc3)CC2)cc1 | -46* | -19 | 3 | 0 | -10
CCCCC12CN3CC(C)(CN(C1)C3c1ccc(OCc3ccccc3)cc1)C2=O (stereo unspecified) | 2 | 0 | 1 | 1 | -3
COc1cccc(NC(=O)Cc2cccs2)c1 | -14 | -4 | 4 | 0 | -3
CCN(CC)CCNC(=O)c1cc2c(=O)n(C)c3cc(Cl)ccc3c2s1 | 4 | 2 | 1 | -1 | 5
C[C@@H](NC(=O)c1nc[nH]c1C(=O)NCC(=O)OCc1ccccc1)c1ccccc1 | -23 | -7 | 0 | -1 | 30*
CCN1CCN(c2ccc(NC(=O)c3cccc(OCc4ccccc4)c3)cc2)CC1 | -1 | -2 | 39* | -1 | 5
S=C(NCCc1ccccc1)N/N=C/c1ccccc1Cl | -33* | 5 | 5 | 0 | 15
CCN(CC)c1ccc(C2=NNC(=O)CC2C)cc1[N+](=O)[O-] (stereo unspecified) | -44* | -9 | 3 | -1 | 21
CCOC(=O)c1cccc(NC(=O)CSc2ncc3c(n2)-c2ccc(Cl)cc2N(Cc2ccccc2)S3(=O)=O)c1 | -75* | 0 | 7 | -1 | 10
CCc1cccc(NC(=O)Cn2cc(C(=O)c3ccncc3)c(=O)c3cc(C)c(C)cc32)c1 | 24 | -2 | 0 | 0 | -2
Cc1ccc(C)c(Cn2cnc3c(cnn3C(C)(C)C)c2=O)c1 | 6 | -5 | 41* | 0 | -4
SMILES | D1 antagonist | D1 PAM | D1 ag | TRHR agonist | TRHR PAM
CCOc1ccc(S(=O)(=O)Nc2cccc(C(=O)N(C)Cc3cccc(OC)c3OC)c2)cc1 | -32* | -6 | 7 | -1 | 2
CCCN(CCC)S(=O)(=O)c1ccc2c(c1)N(CC(=O)NC(C)c1ccccc1)C(=O)CS2 (stereo unspecified) | 7 | 1 | 1 | -1 | -8
O=C(C[n+]1cc(-c2ccc(Cl)c(Cl)c2)n2c1CCC2)N1c2ccccc2Sc2ccccc21 | -39* | -7 | 1 | -1 | -7
CCOC(=O)N1CCC(Nc2c(N3CCN(c4cc(Cl)ccc4C)CC3)c(=O)c2=O)CC1 | -30* | x | 2 | 0 | -1
N#Cc1cnn2ccc(-c3ccc4c(c3)CCC4)nc12 | -31* | -8 | 0 | -1 | -8
Cc1cccc(C(=O)N2CCc3cc(CNS(=O)(=O)c4cccs4)ccc32)c1 | -32* | -1 | 8 | -1 | 1
Cc1ccc(C)c(S(=O)(=O)c2nnn3c2nc(N2CCCCC2)c2sccc23)c1 | -15 | -5 | 0 | -1 | -12
COc1cccc(NC(=O)NCc2ccccn2)c1 | -4 | 3 | 2 | 0 | -5
COC(=O)c1ccc(C(=O)OC)c(NC(=O)COC(=O)c2ccc(OC)c(OC)c2OC)c1 | -86* | -5 | 0 | 0 | -5
COc1ccc(CN(CC(=O)NC2CCCC2)C(=O)c2csnn2)cc1 | -49* | -13 | 1 | 0 | -9
CCCN(C(=O)CCNC(=O)c1ccc(Cl)cc1)c1c(N)n(Cc2ccccc2)c(=O)[nH]c1=O | -31* | x | 10 | 0 | -4
COc1ccc(NS(=O)(=O)c2ccc3c(c2)CCN3C(=O)CCC(=O)O)cc1OC | -15 | 0 | 2 | 0 | 6
COc1ccccc1/C=C/CN1CCCC(CO)(Cc2cccc(Cl)c2)C1 (stereo unspecified) | 5 | 2 | 4 | 1 | 3
CCOc1ccc(-n2ccn3c(CC(C)CC(=O)O)nnc3c2=O)cc1 (stereo unspecified) | -4 | 0 | 1 | 0 | -3
COc1ccc(CNC(=S)Nc2ccccc2)cc1Cl | -5 | -3 | 5 | 1 | -3
O=C(N/N=C/c1cccs1)c1ccc(NC(=O)c2ccccc2Cl)cc1 | -53* | -18 | 3 | 0 | 3
Cc1ccc(OCc2nc(-c3ccc(C(=O)NCCc4ccc(S(N)(=O)=O)cc4)cc3)oc2C)cc1 | 23 | -3 | 1 | 0 | 7
CC(=O)c1ccc(NC(=O)c2noc3c2CSc2ccccc2-3)cc1 | 4 | -3 | 0 | 0 | 9
CSc1cccc(NC(=O)CC(c2ccc(F)cc2)N2Cc3ccccc3C2=O)c1 (stereo unspecified) | -6 | -2 | 8 | -1 | 7
